Assay results taken from PubChem BioAssay (NCI).
This is part of a sample that, as a whole, favours compounds with a hit. Of some 79,000 tested, about 15% had one in any assay. Activity calls are given as the source filed them. No stated cut-off is given here; in the data, active means growth inhibition above about 70%; inactive means the rest.

How the values were obtained:
[1] = NCI Yeast Anticancer Drug Screen. Data for the wt1 strain (AID 149);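 further: 0% = growth of vehicle-treated wt1 cultures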; conditions: S. cerevisiae wt1 strain (SPY 50644) growth inhibition, active compounds read high
In short: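 wt1 yeast, compound-treated; % growth inhibition vs vehicle control.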

[2] = NCI Yeast Anticancer Drug Screen. Data for the rad50EPP+ strain (AID 151);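 further: 0% = growth of vehicle-treated control cultures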; conditions: S. cerevisiae rad50 mutant strain, active compounds read high
In short: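 Genetically defined yeast (rad50EPP+, DNA damage repair alteration) is grown with compound, and inhibition of growth is expressed relative to vehicle-treated controls.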

[3] = NCI Yeast Anticancer Drug Screen. Data for the mgt1 strain (AID 153); conditions: S. cerevisiae mgt1 mutant growth inhibition, active compounds read high
In short: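 In the mgt1 strain, test compounds were added and growth inhibition was determined relative to vehicle-treated controls.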

[4] = NCI Yeast Anticancer Drug Screen. Data for the rad50 strain (AID 155);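 further: 0% = growth of vehicle-only cultures of the same strain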; conditions: S. cerevisiae rad50 strain growth inhibition, active compounds read high
In short: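 Genetically altered yeast (DNA repair pathway); compound treatment; growth inhibition vs vehicle ctrl.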

[5] = NCI Yeast Anticancer Drug Screen. Data for the mec2-1 strain (AID 157); conditions: S. cerevisiae mec2-1 strain, active compounds read high
In short: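 Each compound was tested on mec2-1 yeast, a strain altered in DNA damage repair or cell cycle control. Growth inhibition is reported relative to vehicle.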

[6] = NCI Yeast Anticancer Drug Screen. Data for the rad14 strain (AID 159);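 further: 0% = growth of vehicle-treated control cultures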; conditions: S. cerevisiae rad14 strain growth inhibition, active compounds read high
In short: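 Test compounds were applied to a repair-deficient yeast strain. Its growth was then compared with that of cultures given vehicle alone, and inhibition was expressed relative to those controls.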

[7] = NCI Yeast Anticancer Drug Screen. Data for the sgs1 mgt1 strain (AID 161);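 further: 0% = growth of cultures given vehicle only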; conditions: S. cerevisiae sgs1 mgt1 strain, active compounds read high
In short: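 Inhibition of yeast growth, normalised to vehicle-treated controls, is reported for a strain bearing genetic alterations in DNA damage repair.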

[8] = NCI Yeast Anticancer Drug Screen. Data for the CLN2oe strain (AID 163);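 further: 0% = growth of vehicle-only control cultures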; conditions: S. cerevisiae CLN2oe strain, active compounds read high
In short: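 First, the altered yeast strain was treated with each compound; second, its growth was measured; finally, inhibition was derived by comparison with vehicle controls.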

[9] = NCI Yeast Anticancer Drug Screen. Data for the cln2 rad14 strain (AID 165);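 further: 0% = growth equal to vehicle treated cultures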; conditions: S. cerevisiae cln2 rad14 strain, active compounds read high
In short: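 Test compounds were added to cln2 rad14 yeast cultures; inhibition of growth was then determined by comparison with vehicle treatment.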

[10] = NCI Yeast Anticancer Drug Screen. Data for the bub3 strain (AID 167); conditions: S. cerevisiae bub3 mutant strain, active compounds read high
In short: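 Yeast carrying a defined mutation is treated with each compound, and growth is compared with that of vehicle-exposed cells to give inhibition.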

[11] = NCI Yeast Anticancer Drug Screen. Data for the mlh1 strain (AID 171);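 further: 0% = growth of vehicle-treated control cultures of the same strain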; conditions: S. cerevisiae mlh1 strain growth inhibition, active compounds read high
In short: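 Inhibition values reflect reduced yeast growth in the presence of compound, referenced to vehicle controls, using a strain chosen for its alteration in DNA repair or cell cycle control.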

[12] = NCI Yeast Anticancer Drug Screen. Data for the sgs1 strain (AID 173);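 further: 0% = growth of vehicle-only control cultures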; conditions: S. cerevisiae sgs1 mutant, active compounds read high
In short: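 Vehicle-treated cultures served as reference for growth inhibition of a yeast strain altered in DNA damage repair or cell cycle control after compound exposure.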

[13] = NCI Yeast Anticancer Drug Screen. Data for the mlh1 rad18 strain (AID 175); conditions: S. cerevisiae mlh1 rad18 strain growth inhibition, active compounds read high
In short: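 Inhibition values reflect reduced growth of mutant yeast versus vehicle-treated controls following compound exposure; the mutations affect DNA damage repair.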

[14] = NCI Yeast Anticancer Drug Screen. Data for the rad18 strain (AID 177); conditions: S. cerevisiae rad18 mutant growth inhibition, active compounds read high
In short: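 Steps: expose repair-mutant yeast to compound; measure growth; express as inhibition relative to vehicle control.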

[15] = NCI Yeast Anticancer Drug Screen. Data for the wt2 strain (AID 169);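 further: 0% = growth of vehicle-treated yeast cultures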; conditions: S. cerevisiae wt2 strain growth inhibition, active compounds read high
In short: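 The panel's yeast strains carry defined changes in DNA repair or cell cycle genes. Each strain is grown with compound, and growth loss is scored relative to vehicle.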

[16] = at 5.0 µM (retest, dose inferred, filed as 0.5)
[17] = at 50.0 µM (retest, dose inferred, filed as 5.0)

Measured: growth inhibition

Nc1ccc2ncc(Nc3ccc(Cl)c(Cl)c3)nc2c1
inactive: [1]; at 1.2 µM -19% | [1]; at 3.7 µM 1% | [1]; at 11.0 µM 49% | [2]; at 1.2 µM -11% | [2]; at 3.7 µM -6% | [2]; at 11.0 µM 11% | [2]; at 33.0 µM 37% | [2]; at 100.0 µM 59% | [3]; at 1.2 µM -32% | [3]; at 3.7 µM -27% | [3]; at 11.0 µM 69% | [4]; at 1.2 µM 3% | [4]; at 3.7 µM 10% | [4]; [16] 1% | [5]; at 1.2 µM -6% | [5]; at 3.7 µM -16% | [5]; [16] 28% | [5]; at 11.0 µM 53% | [6]; at 1.2 µM -20% | [6]; at 3.7 µM -9% | [7]; [16] 12% | [8]; at 1.2 µM -17% | [8]; at 3.7 µM -6% | [8]; at 11.0 µM 69% | [9]; [16] 42% | [10]; at 1.2 µM -13% | [10]; at 3.7 µM -3% | [10]; [16] 44% | [10]; at 11.0 µM 54% | [11]; at 1.2 µM -4% | [11]; at 3.7 µM 4% | [12]; at 1.2 µM 0% | [12]; at 3.7 µM 17% | [13]; [16] 44% | [14]; at 1.2 µM -13% | [14]; at 3.7 µM -9% | [14]; at 11.0 µM 11%
active: [1]; at 33.0 µM 95% | [1]; at 100.0 µM 96% | [3]; at 33.0 µM 96% | [3]; at 100.0 µM 97% | [4]; at 11.0 µM 70% | [4]; at 33.0 µM 96% | [4]; [17] 95% | [4]; at 50.0 µM 85% | [4]; at 100.0 µM 96% | [5]; at 33.0 µM 96% | [5]; [17] 98% | [5]; at 50.0 µM 86% | [5]; at 100.0 µM 97% | [6]; at 11.0 µM 73% | [6]; at 33.0 µM 97% | [6]; at 100.0 µM 96% | [7]; [17] 95% | [7]; at 50.0 µM 89% | [8]; at 33.0 µM 97% | [8]; at 100.0 µM 97% | [9]; [17] 95% | [9]; at 50.0 µM 73.7% | [10]; at 33.0 µM 96% | [10]; [17] 97% | [10]; at 50.0 µM 87.2% | [10]; at 100.0 µM 96% | [11]; at 11.0 µM 75% | [11]; at 33.0 µM 96% | [11]; at 100.0 µM 97% | [12]; at 11.0 µM 78% | [12]; at 33.0 µM 97% | [12]; at 100.0 µM 97% | [13]; [17] 98% | [13]; at 50.0 µM 80.5% | [14]; at 33.0 µM 97% | [14]; at 100.0 µM 98%

c1ccc2cc(OCC3CO3)c(OCC3CO3)cc2c1 (stereo not drawn)
inactive: [1]; at 1.2 µM -21% | [1]; at 3.7 µM -21% | [1]; at 11.0 µM -24% | [1]; at 33.0 µM -16% | [1]; at 100.0 µM -2% | [2]; at 1.2 µM -21% | [2]; at 3.7 µM -4% | [2]; at 11.0 µM 22% | [2]; at 33.0 µM 59% | [3]; at 1.2 µM -43% | [3]; at 3.7 µM -25% | [3]; at 11.0 µM -4% | [3]; at 33.0 µM -21% | [3]; at 100.0 µM 11% | [4]; at 1.2 µM -26% | [4]; at 3.7 µM -21% | [4]; [16] 56% | [4]; at 11.0 µM 3% | [4]; at 33.0 µM 59% | [4]; at 50.0 µM 57.1% | [5]; at 1.2 µM -29% | [5]; at 3.7 µM -18% | [5]; [16] 27% | [5]; at 11.0 µM -29% | [5]; at 33.0 µM 1% | [5]; [17] 67% | [5]; at 50.0 µM 58.8% | [5]; at 100.0 µM 64% | [6]; at 1.2 µM -21% | [6]; at 3.7 µM -8% | [6]; at 11.0 µM 1% | [6]; at 33.0 µM 35% | [8]; at 1.2 µM -10% | [8]; at 3.7 µM -2% | [8]; at 11.0 µM -11% | [8]; at 33.0 µM -6% | [8]; at 100.0 µM 35% | [10]; at 1.2 µM -22% | [10]; at 3.7 µM -26% | [10]; [16] 19% | [10]; at 11.0 µM -24% | [10]; at 33.0 µM -22% | [10]; [17] 29% | [10]; at 50.0 µM -7.95% | [10]; at 100.0 µM 0% | [15]; at 1.2 µM -38% | [15]; at 3.7 µM -33% | [15]; at 11.0 µM -37% | [15]; at 33.0 µM -19% | [15]; at 100.0 µM 0% | [11]; at 1.2 µM -37% | [11]; at 3.7 µM -32% | [11]; at 11.0 µM -33% | [11]; at 33.0 µM -26% | [11]; at 100.0 µM 14% | [12]; at 1.2 µM -2% | [12]; at 3.7 µM 37% | [14]; at 1.2 µM -8% | [14]; at 3.7 µM 33% | [14]; at 11.0 µM 69%
active: [2]; at 100.0 µM 81% | [4]; [17] 91% | [4]; at 100.0 µM 83% | [6]; at 100.0 µM 82% | [7]; [16] 76% | [7]; [17] 93% | [7]; at 50.0 µM 76.8% | [12]; at 11.0 µM 70% | [12]; at 33.0 µM 82% | [12]; at 100.0 µM 84% | [13]; [16] 84% | [13]; [17] 96% | [13]; at 50.0 µM 81.7% | [14]; at 33.0 µM 86% | [14]; at 100.0 µM 92%
